Assay results published in PubChem BioAssay (Tox21).
Records with an inconclusive call do not appear. Calls of active or inactive are those of the source. Calls follow the shape of the dose curve; as a rule, active = well fitted activation curve with a large enough effect in the signal ratio in the repeat runs (not every such curve was filed as active); inconclusive = weak or mixed curves; inactive = flat fitted curve, though single readings scatter; the % refers to the signal ratio.

Experiment: qHTS assay to identify small molecule agonists of H2AX (AID 1224845)
Conditions: CHO-K1 phospho-H2AX Ser139 HTRF, 3 h; series mostly up to 154 µM; activation (H2AX phosphorylation): at the top concentration
Excerpt: National Center for Advancing Translational Sciences [NCATS]
NIH Chemical Genomics Center [NCGC]
U.S. Environmental Protection Agency [EPA]
National Institutes of Environmental Health Sciences [NIEHS]
National Toxicology Program [NTP]
U.S. Food and Drug Administration [FDA]
HTRF phospho-H2AX (Ser139) assay (Cisbio Bioassays, US) enables the quantitative detection of the histone variant H2AX when phosphorylated on serine 139. When double-stranded DNA breaks, either by ionizing radiation or endogenous physiological processes, H2AX becomes phosphorylated at Ser139. This phospho-Ser139 serves as a sensitive biomarker for the detection of such breaks, localizing the site of DNA repair. So, HTRF phospho-H2AX Ser139 is a pertinent assay to study genome stability, the cell cycle, DNA repair, and it serves as a biomarker for cancer, and to understand aging. Wild type CHO-K1 cells were used to identify the inducers of Phospho-H2AX Ser 139 from the Tox21 10K compound collections.
Tox21 Assay Protocol Summary:
The CHO-K1 cells suspended in culture medium containing 10% FBS were dispensed at 1000 cells/ 3 ul/well in 1536-well white wall/solid bottom plates (Greiner Bio-One North America, NC) using a Multidrop Combi (Thermo Fisher Scientific Inc., Waltham, MA). After the assay plates were incubated at 37C overnight, 23 nl of compounds at 15 concentrations (from 5-48 columns) or positive control (from 1 to 4 columns) were transferred to the assay plates using a Pintool station (Wako, San Diego, CA) into each well resulting in a final DMSO concentration of 0.76%. After 3hr incubation at 37C, 1 uL/well Supplemented Lysis buffer (diluted 100 fold blocking reagent in lysis buffer) (HTRF Phospho-H2A.X (S139) Assay kit from Cisbio US Inc., Bedford, MA) was added using a Flying Reagent Dispenser (FRD) (Aurora Discovery, CA). After 10sec spin at 1000 rpm in a plate centrifuge, the assay plates were incubated at room temperature for 30 min. Then followed by the addition of 1 uL/well detection buffer (containing a mixture of two antibodies, one labeled with cryptate, Anti pH2AX (S139)-K and another labeled with d2, Anti H2AX-d2) using FRD. After incubation at room temperature for 24 hr, the time resolved fluorescence at excitation 320 nm and emissions at 665 nm and 620 nm was measured using an Envision plate reader (PerkinElmer, Waltham, MA).
% is scaled to controls: 0 for no effect and ±100 for the full control effect.

SMILES | activation (H2AX phosphorylation)
COc1ccc(/C=C/C(=O)c2ccc(OC)cc2OC)cc1 | -3.6% [at 70.9 µM] (inactive)
CC1=CC[C@@]23C[C@@H]1C(C)(C)[C@@H]2CC[C@H]3C | -2.23% (inactive)
O=NN(CCCl)C(=O)NCCCl | -0.331% [at 70.9 µM] (inactive)
COc1ccc(CCN(C)CCCN2CCc3cc(OC)c(OC)cc3CC2=O)cc1OC | -0.164% [at 70.9 µM] (inactive)
Cc1cccc2sc(N)nc12 | -0.979% (inactive)
Cc1cc(CCC(=O)OCCOCCOCCOC(=O)CCc2cc(C)c(O)c(C(C)(C)C)c2)cc(C(C)(C)C)c1O | -1.91% (inactive)
CC(=O)Oc1cccc(O)c1 | 1.46% [at 70.9 µM] (inactive)
CC(=O)NCCO | -1.04% (inactive)
CN=C(N)NC(=O)Nc1c(C)cccc1C | 1.83% [at 70.9 µM] (inactive)
Cc1cccc(C)c1NC(=O)c1cc(S(N)(=O)=O)c(Cl)cc1O | 0.19% [at 70.9 µM] (inactive)
CCCCCCCCCCCCCOS(=O)(=O)O | -2.46% (inactive)
O=c1[nH][nH]c(=O)c2cc([N+](=O)[O-])ccc12 | 1.94% (inactive)
CC(CO)(CO)C(=O)O | -1.43% (inactive)
O[C@@H](CNC[C@H](O)[C@H]1CCc2cc(F)ccc2O1)[C@@H]1CCc2cc(F)ccc2O1 | 0.612% [at 70.9 µM] (inactive)
CC(C)(C)C(O)/C=C/c1ccc2c(c1)OCO2 (stereo not given) | -2.27% [at 70.9 µM] (inactive)
Cc1ccc(Cl)cc1N | 0.897% (inactive)
COc1ccc(-c2cc(C(F)F)nn2-c2ccc(S(N)(=O)=O)cc2)cc1F | -0.569% [at 70.9 µM] (inactive)
C/C(C=O)=C\c1ccccc1 | 0.802% (inactive)
CC(C)OC(=O)c1ccccc1C(=O)OC(C)C | 2.49% (inactive)
Cc1ccc2c(c1)CCCN2 | -0.775% (inactive)

SMILES | activation (H2AX phosphorylation)
Cc1ccc2c(c1[N+](=O)[O-])C(=O)c1ccccc1C2=O | 1.93% [at 70.9 µM] (inactive)
CC1=C2[C@@H]([C@H](C)CC[C@H]2/C=C(\C)C(=O)O)[C@H](O)C1 | 0.294% (inactive)
CC(C)COC(=O)COc1cc(Cl)c(Cl)cc1Cl | 1.45% (inactive)
CCN(CC)C(=O)N1CCN(C)CC1 | -0.438% [at 70.9 µM] (inactive)
O=C(O)c1cccc(Oc2ccccc2)c1 | 0.732% (inactive)
COc1cc(NC(C)CCCN)c2ncccc2c1 (stereo not given) | -1.66% [at 70.9 µM] (inactive)
CC[C@H]1OC(=O)[C@H](C)[C@@H](O[C@H]2C[C@@](C)(OC)[C@@H](O)[C@H](C)O2)[C@H](C)[C@@H](O[C@@H]2O[C@H](C)C[C@H](N(C)C)[C@H]2O)[C@](C)(O)C[C@@H](C)CN(C)[C@H](C)[C@@H](O)[C@]1(C)O | 0.389% [at 70.9 µM] (inactive)
Cc1ccc(Nc2c(F)cccc2Cl)c(CC(=O)O)c1 | 1.9% [at 70.9 µM] (inactive)
COc1ccc(C)cc1 | 0.319% (inactive)
CCCCCCC(O)CCOC(C)=O (stereo not given) | -0.176% [at 401 µM] (inactive)
CCCC(=O)OC(=O)CCC | -0.756% (inactive)
CC(C)C(=O)OCCOc1ccccc1 | 2.88% (inactive)
CC1CCc2nccnc21 (stereo not given) | -1.67% (inactive)
CC(=O)OCC(C)C | -2.24% (inactive)
CCCOC(=O)c1c(Cl)c(Cl)c(Cl)c(Cl)c1C(=O)OCCC | -1.99% (inactive)
OCC(CO)n1cnc(-c2ccc(F)cc2)c1-c1ccnc(Oc2ccccc2)n1 | -3.31% (inactive)
CNc1c2c(nn1C)CCCC2 | -0.124% [at 70.9 µM] (inactive)
COc1ccc(C2C(=O)c3ccccc3C2=O)cc1 | -1.48% [at 70.9 µM] (inactive)
CCN(CC)CCNC(=O)c1cc(Cl)c(N)cc1OC | 1.03% [at 70.9 µM] (inactive)
COc1ccc(-n2nc(C(F)F)cc2-c2ccc(S(C)=O)cc2)cc1 (stereo not given) | -1.44% (inactive)
